The source of these data is PubChem BioAssay (EPA / NIEHS).

Activity calls are given as the source filed them. How the source made its calls: active means hit-call score of the fitted dose curve at least 0.9, where 1 is the maximum; inactive means score below 0.9.

The AC50 is the midpoint of the concentration-response curve, whichever way the signal moves.

Heat shock factor protein 1 (Homo sapiens), sequence (Q00613 whole entry, looked up): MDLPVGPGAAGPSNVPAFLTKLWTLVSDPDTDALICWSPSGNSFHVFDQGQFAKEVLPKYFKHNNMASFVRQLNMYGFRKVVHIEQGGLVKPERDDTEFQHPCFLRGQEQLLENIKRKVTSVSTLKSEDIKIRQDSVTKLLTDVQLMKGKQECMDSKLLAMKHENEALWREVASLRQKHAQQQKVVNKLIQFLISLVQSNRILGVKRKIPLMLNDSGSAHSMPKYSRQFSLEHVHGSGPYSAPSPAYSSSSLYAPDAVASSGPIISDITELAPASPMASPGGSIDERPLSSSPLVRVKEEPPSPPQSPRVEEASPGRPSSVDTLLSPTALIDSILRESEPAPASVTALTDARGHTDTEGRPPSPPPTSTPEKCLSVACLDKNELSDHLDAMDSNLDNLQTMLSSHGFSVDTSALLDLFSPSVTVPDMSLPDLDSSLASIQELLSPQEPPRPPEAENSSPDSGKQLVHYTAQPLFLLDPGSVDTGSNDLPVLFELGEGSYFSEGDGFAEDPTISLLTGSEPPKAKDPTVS

This assay has as its target Heat shock factor protein 1 (Homo sapiens) (UniProt Q00613). Briefly: ATG_HSE_CIS: Attagene CIS-FACTORIAL HepG2 Assay for human Heat Shock Transcription Factor 1 (HSE) (AID 2282953). The conditions noted are these: HepG2 HSE cis-reporter, Attagene RNA transcription; actives raise or lower the signal. The protocol: ATG_CIS is a cell-based, multiplexed-readout assay that uses HepG2, a human liver cell line, with measurements taken at 24 hours after chemical dosing in a 24-well plate.ATG_HSE_CIS is one of 52 assay component(s) measured or calculated from the ATG_CIS assay. It is designed to make measurements of mRNA induction, a form of inducible reporter, as detected with fluorescence intensity signals by Reverse transcription polymerase chain reaction (RT-PCR) and Capillary electrophoresis technology.Data from the assay component ATG_HSE_CIS was analyzed into 1 assay endpoint. This assay endpoint, ATG_HSE_CIS, was analyzed with bidirectional fitting relative to DMSO as the negative control and baseline of activity. Using a type of inducible reporter, measures of mRNA for gain or loss-of-signal activity can be used to understand the reporter gene at the transcription factor-level as they relate to the gene HSF1. Furthermore, this assay endpoint can be referred to as a primary readout, because this assay has produced multiple assay endpoints where this one serves a reporter gene function. To generalize the intended target to other relatable targets, this assay endpoint is annotated to the dna binding intended target family, where the subfamily is heat shock protein.
Human liver HepG2 cells are transiently transfected with multiple reporter transcription units (MRTUs) in 6-well plates using FuGene 6 reagent (Roche; 3 ml FuGene/1 mg DNA). The MRTU constructs are regulated by a cis-regulating element (promoter). […] A major difference between the CIS and TRANS system is that in CIS activities of endogenous TFs are measured, whereas the TRANS assay evaluates changes in activities of exogenous, chimeric NR-Gal4 proteins. […] At the end of 24 hour incubation, total RNA was isolated using TriZol reagent (Invitrogen). The isolated RNA is then reverse-transcribed using oligo(dT) primer and Mo-MLV reverse transcriptase (Invitrogen) with DNAse I (Ambion) treatment for 30 min. The one-tenth of the produced cDNA was amplified by PCR using Taq DNA polymerase (Invitrogen) and two reporter sequence-specific primers. The PCR products were fluorescently labeled by primer extension with 6-arboxyfluorescein (6-FAM) 5'-labeled reporter sequence-specific primer (2 min at 95 C, 20 s at 68 C and 10 min at 72 C) and these products were digested with 5U of HpaI (New England Biolabs) for 2h at 37 C. The fragments were purified using Qiaquick PCR columns (Qiagen), analyzed on an ABI 3130xL genetic analyzer (Applied Biosystems) with peak positions identified by using a set of X-rhodamine (ROX)-labeled MapMarker1000 molecular weight standards (BioVentures). The raw capillary electrophoresis data was processed using Attagraph software (Attagene).
On to `OCCCC(F)(F)C(F)(F)C(F)(F)F`, for which the molecule was called inactive. With `Nc1cc(Cl)c(N)c(Cl)c1`, the molecule was called inactive. Regarding `O=C(CC(=O)C(F)(F)C(F)(F)F)C(F)(F)F`, the result was inactive. Still for that read-out and setting: the entry for `CCCCCC=O` is “inactive”; for `OCC(F)(F)C(F)(F)C(F)(F)F` it is “inactive”; for `CCCCCCCOC(=O)c1ccccc1C(=O)OCCCCCCC` it is “inactive”. Turning to `FC1CC(F)(F)C(F)(F)C1(F)F` (stereo not given), the molecule was called inactive. On the same count and under the same terms, the entry for `O=P(O)(O)OCCC(F)(F)C(F)(F)C(F)(F)C(F)(F)C(F)(F)C(F)(F)F` is “inactive”; for `COC(OC(C)=O)c1ccccc1` (stereo not given) it is “inactive”; for `FC(F)(F)C(F)(F)C(F)(F)CI` it is “inactive”. The same measure, in the same setting: the entry for `CC/C=C\CCOC(C)=O` is “inactive”; for `CCCCCCOC(=O)c1ccccc1O` it is “inactive”. With `O=C(C=Cc1ccccc1)OCC=Cc1ccccc1`, the call was inactive. Still for that read-out and setting: the entry for `CCO[Si](CCC(F)(F)C(F)(F)C(F)(F)C(F)(F)C(F)(F)C(F)(F)F)(OCC)OCC` is “inactive”; for `CCCCCCCCC(F)(F)C(F)(F)C(F)(F)C(F)(F)C(F)(F)C(F)(F)F` it is “inactive”; for `Cc1ccc(S(=O)(=O)NCl)cc1` it is “inactive”.

Turning to `CNC(=S)NC`, the result was inactive. On the same count and under the same terms, the entry for `O=C(O)C(F)(F)C(F)(F)C(F)(F)C(F)(F)C(F)(F)C(F)(F)C(F)(F)C(F)(F)C(F)(F)C(F)(F)C(F)(F)C(F)(F)F` is “inactive”. The same measure, in the same setting: the entry for `O=C(OCCOCCOCCOC(=O)c1ccccc1)c1ccccc1` is “inactive”; for `O[Si](c1ccccc1)(c1ccccc1)c1ccccc1` it is “inactive”; for `NC(=O)C(F)(F)C(F)(F)C(F)(F)C(F)(F)F` it is “inactive”. As to `Nc1ccc(Oc2cccc(Oc3ccc(N)cc3)c2)cc1`, the half-maximal activity concentration (AC50) is 160 µM (active). Take `COC(=O)CCC(F)(F)C(F)(F)C(F)(F)C(F)(F)F`: the molecule was classed as inactive. Turning to `CC/C=C\CCOC(=O)c1ccccc1`, the call was inactive. The same measure, in the same setting: the entry for `O=C(O)C=C(C(F)(F)F)C(F)(F)F` is “inactive”; for `OCC(F)(F)C(F)(F)C(F)(F)C(F)(F)C(F)(F)C(F)(F)F` it is “inactive”; for `[Co]` it is “inactive”. As to `CCCCCCC(C)OC(=O)CCCCC(=O)OC(C)CCCCCC` (stereo not given), the result was inactive. Still for that read-out and setting: the entry for `CCc1ccc(C(c2ccc(CC)cc2)C(Cl)Cl)cc1` is “inactive”; for `FC(F)(F)C(F)(F)C(F)(F)C(F)(F)C(F)(F)C(F)(F)CC1CO1` (stereo not given) it is “inactive”. On the same count and under the same terms, the entry for `O=S(=O)(OCCOC(F)(F)F)C(F)(F)F` is “inactive”; for `FC(F)(F)C(F)(F)C(F)(F)C(F)(F)C(F)(F)CCI` it is “inactive”. As for `Oc1ccc(Nc2ccccc2)cc1`, the AC50 was 168 µM (active). `CCCCCCS`: the call was inactive. Regarding `FC(F)(F)C(F)(F)C(F)(F)N(C(F)(F)C(F)(F)C(F)(F)F)C(F)(F)C(F)(F)C(F)(F)F`, the call was inactive. Same read-out and setting: the result for `CC(C)(C)C(=O)CC(=O)C(F)(F)C(F)(F)C(F)(F)F` reads “inactive”; that for `FC(F)(I)C(F)(F)C(F)(F)C(F)(F)I`, “inactive”; that for `FC(F)(F)C(F)(F)C(F)(F)C(F)(F)C(F)(F)C(F)(F)C(F)(F)Br`, “inactive”. In the case of `C(=C(c1ccccc1)c1ccccc1)c1ccccc1`, the outcome was inactive. In the case of `CC(C)(C)c1ccc(OC2CCCCC2O)cc1` (stereo not given), the molecule was classed as inactive.
